WT yeast gro inh: growth inhibition of WT yeast, mitochondrial fusion screen; inhibition, % at 10 µM; mitochondrial fusion phenotypic screen, WT strain; 190,000 tested, 2.1% active; in the data active means inhibition above about 58%; tested in S. cerevisiae
DTT redox prof: compounds producing H2O2 with reducing agent – biochemical, NIH compound library profiling, artefact control for MLSCN library redox annotation, primary screen; activation, % at 10 µM; DTT-dependent redox cycling H2O2, phenol red/HRP absorbance; 100% = 100 µM peroxide control, 0% = buffer; 200,000 tested, 0.03% active; AID 878;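 active means activation of at least 50% relative to the plate's high and low controls in the primary single-dose screen; inactive means activation below 50%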;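 further: compound incubated with DTT at 0.8 mM final as the reducing agent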
TNF necrop inh: TNF-alpha cell death inhibition in Jurkat FADD-/- cells. Jurkat FADD-/- TNF necroptosis rescue, ATP luminescence, 24 h; 0 = TNF only, 100 = no-TNF cells. activation (protection from cell death), % at 10 µM. 220,000 tested, 0.068% active;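 active means activation, meaning protection from cell death, of at least 50% relative to plate controls; inactive means activation below 50%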;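 further: necroptosis triggered by 40 ng/mL TNF-alpha added together with compound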
PERK inhibitor: inhibitors of human PERK kinase | CHO PERK-DD fusion, SEAP luminescence translation reporter | inhibition, % at 5.6 µM | 220,000 tested, 0.17% active | Q9NZJ5;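 active means inhibition above the mean inhibition of all tested compounds plus 3 SD, set separately per screening campaign, cut at about 2.9% in these data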;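 further: PERK kinase domain activated by AP20187 dimerizer at 100 nM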
zVAD death inh: blocks zVAD induced death of L929 cells. L929 zVAD necroptosis rescue, ATP luminescence, 24 h; with zVAD 60 µM. viability rescue, % at 10 µM. 220,000 tested, 0.38% active. AID 1377;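 active means activation, scaled between plate controls, above about 75%, limit read from the data; inactive means activation under that limit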
PKD1 inh: PKD1 (human) kinase inhibition | Q15139 | PKD1 kinase fluorescence polarization assay | inhibition, % (test concentration not listed) | 200,000 tested, 0.056% active | AID 797; in the data active means inhibition above about 50%
Target sequence (Q15139 whole entry, looked up): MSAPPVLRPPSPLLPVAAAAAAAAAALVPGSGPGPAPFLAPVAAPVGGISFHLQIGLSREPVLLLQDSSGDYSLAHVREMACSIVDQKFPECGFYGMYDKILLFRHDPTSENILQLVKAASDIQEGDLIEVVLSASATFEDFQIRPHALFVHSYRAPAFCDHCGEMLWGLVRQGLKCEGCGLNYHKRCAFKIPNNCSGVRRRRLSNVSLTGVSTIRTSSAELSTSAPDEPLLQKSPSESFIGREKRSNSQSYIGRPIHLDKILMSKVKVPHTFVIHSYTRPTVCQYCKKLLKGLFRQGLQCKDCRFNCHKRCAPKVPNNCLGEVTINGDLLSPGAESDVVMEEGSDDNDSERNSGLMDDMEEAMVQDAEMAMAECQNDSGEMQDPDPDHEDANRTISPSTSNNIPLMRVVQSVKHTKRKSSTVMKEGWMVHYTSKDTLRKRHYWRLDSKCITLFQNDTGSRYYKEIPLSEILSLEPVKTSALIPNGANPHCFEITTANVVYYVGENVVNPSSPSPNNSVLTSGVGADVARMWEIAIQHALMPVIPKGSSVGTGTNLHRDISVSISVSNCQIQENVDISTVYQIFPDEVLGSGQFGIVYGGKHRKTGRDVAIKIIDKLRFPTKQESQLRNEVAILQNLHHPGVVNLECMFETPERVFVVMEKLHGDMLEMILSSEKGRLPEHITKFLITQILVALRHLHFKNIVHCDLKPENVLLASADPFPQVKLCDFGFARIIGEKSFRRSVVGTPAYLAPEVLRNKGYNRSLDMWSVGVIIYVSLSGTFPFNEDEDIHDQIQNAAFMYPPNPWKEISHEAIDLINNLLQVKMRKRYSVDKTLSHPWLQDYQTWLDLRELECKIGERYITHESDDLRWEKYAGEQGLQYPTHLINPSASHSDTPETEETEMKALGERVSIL
A number is an active result. Shown are actives, neighbours in structure and some others; about 2.4% of the full set was active somewhere.

CS(=O)(=O)N(CC(=O)NC1CC2CCC1C2)c1ccc(Oc2ccccc2)cc1 (stereo not drawn) was read as WT yeast gro inh inactive, DTT redox prof inactive, TNF necrop inh inactive, PERK inhibitor inactive, zVAD death inh inactive and PKD1 inh inactive.
Screening CCCNC(=S)Nc1ccc2nc(-c3ccccn3)c(-c3ccccn3)nc2c1 returned WT yeast gro inh 72, DTT redox prof inactive, TNF necrop inh inactive, PERK inhibitor inactive, zVAD death inh inactive and PKD1 inh inactive.
For C=CC#CC1(O)CC(C)N(C)CC1C (stereo not drawn) the results were WT yeast gro inh inactive, DTT redox prof inactive, TNF necrop inh inactive, PERK inhibitor inactive, zVAD death inh inactive and PKD1 inh inactive.
Screening O=C(NC1CCCCC1)C(=S)NCc1ccccc1 returned WT yeast gro inh inactive, DTT redox prof inactive, TNF necrop inh inactive, PERK inhibitor inactive, zVAD death inh inactive and PKD1 inh inactive.
For CCc1ccc(-n2c(SCC(=O)N3Cc4ccccc4CC3C(=O)O)nnc2-c2ccncc2)cc1 (stereo not drawn) the results were TNF necrop inh inactive, PERK inhibitor 3.4 and zVAD death inh inactive.
Screening Cc1cccc(NC(=S)NNC(=O)COc2ccc(Cl)cc2Cl)c1 returned WT yeast gro inh 63, DTT redox prof inactive, TNF necrop inh inactive, PERK inhibitor inactive, zVAD death inh inactive and PKD1 inh inactive.
Screening Cc1c(C#N)c(N)nc(Cl)c1C#N returned WT yeast gro inh inactive, DTT redox prof inactive, TNF necrop inh inactive, PERK inhibitor inactive, zVAD death inh inactive and PKD1 inh 115.4.
Screening Cc1sc2ncn(CC(=O)N3CCOCC3)c(=O)c2c1-c1ccccc1 returned WT yeast gro inh inactive, DTT redox prof inactive, TNF necrop inh inactive, PERK inhibitor inactive, zVAD death inh inactive and PKD1 inh inactive.
`Cn1c(SCc2c(F)cccc2Cl)nc2c(c1=O)SCC2` gave WT yeast gro inh 66, DTT redox prof inactive, TNF necrop inh inactive, PERK inhibitor inactive, zVAD death inh inactive and PKD1 inh inactive.
Screening COC(=O)c1ccc(Cn2cc(C(F)(F)F)cc([N+](=O)[O-])c2=O)cc1 returned WT yeast gro inh inactive, DTT redox prof inactive, TNF necrop inh inactive, PERK inhibitor inactive, zVAD death inh inactive and PKD1 inh inactive.
For Fc1ccccc1/C=N/n1cc(-c2ccccc2)[nH]c1=S the results were TNF necrop inh inactive, PERK inhibitor inactive and zVAD death inh inactive.
Screening Cc1c(C#N)c(N=CN(C)C)c(C(=O)c2ccc(Br)cc2)n1-c1ccc(Cl)cc1 returned WT yeast gro inh 60.5, DTT redox prof inactive, TNF necrop inh inactive, PERK inhibitor inactive, zVAD death inh inactive and PKD1 inh inactive.
For Cc1cccc(N=N/C(=C\O)C(=O)c2ccc(Br)cc2)c1 the results were WT yeast gro inh 96, DTT redox prof inactive, TNF necrop inh inactive, PERK inhibitor inactive, zVAD death inh inactive and PKD1 inh inactive.
Screening NC(=S)n1[nH]c(-c2ccc([N+](=O)[O-])cc2)c(N=Nc2ccc(Cl)cc2)c1=O returned WT yeast gro inh 78, DTT redox prof inactive, TNF necrop inh inactive, PERK inhibitor inactive, zVAD death inh inactive and PKD1 inh inactive.
For CCn1cc(C(=O)NC(C)C23CC4CC(CC(C4)C2)C3)cn1 (stereo not drawn) the results were WT yeast gro inh inactive, DTT redox prof inactive, TNF necrop inh inactive, PERK inhibitor inactive, zVAD death inh inactive and PKD1 inh inactive.
`CSc1ccc(/C=N/NC(=O)CNc2ccc3ccccc3c2)cc1` gave WT yeast gro inh 65, DTT redox prof inactive, TNF necrop inh inactive, PERK inhibitor inactive and PKD1 inh inactive.
Screening C/C(=N\Nc1nc2ccccc2[nH]1)c1ccc2c(c1)OCCO2 returned WT yeast gro inh inactive, DTT redox prof inactive, TNF necrop inh inactive, PERK inhibitor inactive, zVAD death inh inactive and PKD1 inh inactive.
CCn1cc(C(C)NC(=O)Nc2ccccc2C(=O)OC)c(C)n1 (stereo not drawn) was read as WT yeast gro inh inactive, DTT redox prof inactive, TNF necrop inh inactive, PERK inhibitor inactive, zVAD death inh inactive and PKD1 inh inactive.
For c1csc(C(c2nnnn2C2CCCCC2)N2CCCC3(CCCCC3)C2)c1 (stereo not drawn) the results were WT yeast gro inh 62.1, DTT redox prof inactive, TNF necrop inh inactive, PERK inhibitor inactive, zVAD death inh inactive and PKD1 inh inactive.

Assay outcomes from PubChem BioAssay.
